The whole screen tested about 360,000 compounds, of which about 6,200 (1.7%) were called active.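 Rule for the calls: active = inhibition of at least 50% at 20 µM; inactive = the rest.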 For the sample, actives were picked, then their nearest neighbours and some compounds at random.

The assay in a line: Peg3 promoter-driven luciferase inhibitors, primary screen, cell-based, HeLa, luciferase luminescence (AID 588405). Conditions: HeLa PEG-Prom luciferase reporter, overnight, at 20 µM, active compounds read high. A general note: In a reporter assay the amount or activity of a reporter protein is the signal.
Take `COc1cc(F)c(C2=CC(=O)CC(C)(C)C2)cc1F`: the inhibition (commonly the change of the read-out against control, counted positive when it falls) was -42.1% (inactive).
For the compound `CNC[C@H]1OCc2cnnn2CCCC(=O)N([C@H](C)CO)C[C@@H]1C`, the inhibition is -4.6% (inactive).
Take `O=C1NC(c2ccccc2)=NC1(Nc1ccccn1)C(F)(F)F` (stereo not given): the inhibition is -4.5% (inactive).
The figure for `Cc1cc(C)nc(S/C=C/C(=O)c2ccccc2)n1` is 109% (active); for `Cc1ccc(CS(=O)Cc2ccc(C(=O)N3CCOCC3)o2)cc1` (stereo not given) it is 11.9% (inactive).
For the compound `Nc1ncnc2c1ncn2[C@@H]1O[C@H](C(=O)N2CCCN(Cc3ccccc3F)CC2)[C@@H](O)[C@H]1O`, the inhibition was 3.41% (inactive).
To `COc1ccc(NC(=O)c2cn(-c3ccccc3)nc2SC)cc1` belongs -78.1% (inactive).
As to `COc1ccc(-c2[nH][nH]c(=O)c2NC(=O)c2ccc([N+](=O)[O-])cc2)cc1`, the inhibition was 9.48% (inactive).
Consider `COc1cc(C(O)c2nc(-c3cccc(C(=O)O)c3)cs2)ccc1F` (stereo not given), for which the inhibition was -37.1% (inactive).
In the case of `CCc1nc2ccccc2c(C(=O)NCc2ccc(OC)cc2)c1C`, the inhibition is 16.9% (inactive).
As to `Cc1nnc(N/N=C/c2ccccn2)[nH]c1=O`, the inhibition is 62% (active).
The figure for `CNc1cc(-c2c(OC)cccc2OC)ncn1` is -4.17% (inactive); for `CC1(C(=O)NS(=O)(=O)c2ccccc2)CCN1C(=O)c1ccccc1` (stereo not given) it is 8.86% (inactive).
With `CC1(C(=O)NS(=O)(=O)c2ccccc2Cl)CCN1C(=O)c1cccc(F)c1` (stereo not given), the inhibition is -6.7% (inactive).
The figure for `Cc1sc2ncn(CC(=O)NCCCC(=O)N(C)Cc3ccccc3)c(=O)c2c1C` is 8.27% (inactive); for `CCOC(=O)c1cc(-c2sc(NC(=O)c3ccccc3)nc2C)n(Cc2ccccc2)n1` it is -5.67% (inactive); for `CCOC(=O)N1CCC(NC(=O)c2ccc3nc(N4CCOCC4)sc3c2)CC1` it is 16.9% (inactive).
`CC1(c2nnc(Cc3ccccc3)o2)CC(c2ccccc2F)=NO1` (stereo not given): the inhibition was 7.03% (inactive).
As to `O=c1c2c3c(sc2n(CCN2CCCC2)c(=O)n1Cc1ccccc1)CCCCC3`, the inhibition was -15% (inactive).
`CC1(c2ccccc2)NC(=O)N(CC(=O)Nc2cc(Cl)ccc2N2CCOCC2)C1=O` (stereo not given): the inhibition is 2.35% (inactive).
Turning to `CCN(CC)CCNC(=O)c1sc2ncn(CC(=O)Nc3ccc(C)c(Cl)c3)c(=O)c2c1C`, the inhibition was 87.1% (active).
For `Cc1ccc(NC(=O)N2CCC(C(=O)NCc3ccc(F)cc3)CC2)cc1`, the inhibition was 6.32% (inactive).
For the compound `CCCCN(C=O)c1c(CC)nc2c(OCc3ccccc3C(=O)OC)cccn12`, the inhibition is 13.7% (inactive).
The figure for `CCC(C)(C)NC(=O)C(c1cccn1C)N(Cc1ccc(C)cc1)C(=O)Cn1nnc2ccccc21` (stereo not given) is 5.59% (inactive); for `COc1ccc(C(=O)N2CCCCC2c2cc(C(=O)Nc3ccccc3)no2)cc1` (stereo not given) it is 1.75% (inactive); for `O=C1CCN(Cc2ccccc2)CCN1[C@H](CSc1ccccc1)c1ccccc1` it is -23.1% (inactive).
Take `CC(O)c1ccc(OCCN(C)c2ccccn2)cc1` (stereo not given): the inhibition was -135% (inactive).
For the compound `CCCNC(=O)C1(C)CCCN(C(=O)c2cccc(OC(C)=O)c2C)C1` (stereo not given), the inhibition is -1.66% (inactive).
For `N#C/C(=C(/O)COC(=O)COc1ccc(Cl)cc1)c1nc2ccccc2[nH]1`, the inhibition was 71.2% (active).
On to `CCCc1nc2c([nH]1)C(c1cccnc1)C(C#N)=C(N)O2` (stereo not given), for which the inhibition was -0.33% (inactive).
`Cc1csc(NC(=O)CSc2nc(=O)cc(N)n2-c2ccc(F)cc2)n1`: the inhibition is 1.12% (inactive).
Turning to `CC1(Cc2cccc(C#N)c2)C(=O)Nc2ccc(-c3cccc(C(F)(F)F)c3)cc21` (stereo not given), the inhibition was 37% (inactive).
On to `CC(=O)Nc1cccc(-c2ccnc3c2CC(C)(C(=O)NCc2ccccc2)O3)c1` (stereo not given), for which the inhibition is -22.6% (inactive).
As to `CC1CN(Cc2ccccc2)C(=S)NC1=O` (stereo not given), the inhibition is -2.37% (inactive).
For `Cc1cc(NC(=O)COC(=O)/C=C/c2ccc(C)o2)no1`, the inhibition is 6.71% (inactive).
For `CC(C)(C)c1ccc(S(=O)(=O)NC(=O)C2(C)CCN2C(=O)CC2CC2)cc1` (stereo not given), the inhibition is -3.67% (inactive).
In the case of `CN(O)C(=S)c1ccccc1`, the inhibition was 92.1% (active).
On to `COC(=O)CC1=NN(c2ccccc2)C(=O)C1`, for which the inhibition was 5.53% (inactive).
To `COC(c1ccccc1)(c1ccccc1)C(Oc1nc(C)cc(C)n1)C(=O)O` (stereo not given) belongs 19% (inactive).
For the compound `O=C(Nc1cccc(-c2cccc(Cl)c2)c1)C1CCN(C2CCC2)CC1`, the inhibition is 53.2% (active).
With `O=C1NCC(c2ccccc2)(c2ccccc2)C(=O)N1`, the inhibition is -0.6% (inactive).
Regarding `CC12CCC(C(=O)N(NC(=O)c3ccccc3O)C1=O)C2(C)C` (stereo not given), the inhibition is 53.1% (active).
Turning to `CC1(C(=O)NS(=O)(=O)c2cccc(OC(F)F)c2)CCN1C(=O)COc1ccc(Cl)cc1` (stereo not given), the inhibition is -1.93% (inactive).
Turning to `CN(C)CCNC(=O)c1ccc(Cl)c2cc3ccccc3nc12`, the inhibition is 102% (active).
In the case of `O=C1/C(=C\c2ccc([N+](=O)[O-])cc2)CS(=O)(=O)C/C1=C/c1ccc([N+](=O)[O-])cc1`, the inhibition is 100% (active).
For `COCOc1cccc(CN2CCC(C)(Oc3ccc(SC)cc3)C2)c1` (stereo not given), the inhibition was -1.46% (inactive).
For the compound `CSCCC(NS(=O)(=O)c1ccc2c(c1)oc(=O)n2C)C(=O)NC1CCCc2ccccc21` (stereo not given), the inhibition is 3.82% (inactive).
For the compound `CC(=O)C1=CCC(c2ccccc2)N(S(=O)(=O)c2ccc(C)cc2)C1` (stereo not given), the inhibition is 7.17% (inactive).
In the case of `CCCCOc1ccc(N(CC(=O)NC(C)C)C(=O)CCC(=O)Nc2ccccn2)cc1`, the inhibition was -4.29% (inactive).
With `O=C(OC12CC3CC(CC(C3)C1)C2)c1ccc(NCc2cc(O)ccc2O)cc1`, the inhibition was 82.7% (active).
With `COC(=O)c1ccc2nc(-c3cccc(Br)c3)c(Cc3ccc(OC)cc3C)n2c1`, the inhibition was -33% (inactive).
With `O=C1CC(c2cccc(Br)c2)C2=C(CCCC2=O)N1` (stereo not given), the inhibition is -11.1% (inactive).
Turning to `O=C(NC(c1ccc(Cl)cc1)c1cnccn1)C1CCN(Cc2ccc(Cl)cc2)CC1` (stereo not given), the inhibition is 6.83% (inactive).
`CC(C)c1cc(C(=O)NC2CCCCCC2)c2ccccc2n1`: the inhibition is -6.57% (inactive).
With `Cc1ccc2nc(-c3ccncc3)cc(C(=O)Nc3ccc(OC(F)F)cc3)c2c1`, the inhibition was 27.7% (inactive).
On to `CC1(C(=O)NCc2ccc3c(c2)OCO3)CCN1CCc1ccccc1` (stereo not given), for which the inhibition is -5.32% (inactive).
`O=C(COC(=O)c1ccc(F)cc1F)Nc1ncccn1`: the inhibition was 22.2% (inactive).
The figure for `CCOC(=O)/C=c1\s/c(=C\c2ccc(C#N)cc2)c(=O)n1CC(=O)Nc1cccc(C)c1C` is 57.2% (active); for `O=S1(=O)CC(N2CCC(Cc3ccccc3)CC2)CN1Cc1ccccc1` (stereo not given) it is -15.6% (inactive); for `CCCS(=O)(=O)NC(=O)C1(C)CCCN(C(=O)c2cc(C)on2)C1` (stereo not given) it is 9.06% (inactive).
Consider `CC(=O)Nc1ccc(CNc2nc(NCCN(C)C)nc3cc(-c4ccccc4)sc23)cc1`, for which the inhibition was 97.3% (active).
`CCNC(=S)Nc1ccc2c(c1)c(=O)n(C)n2Cc1ccc(Cl)cc1`: the inhibition is -3.64% (inactive).
Consider `COc1ccc(C2=Nc3ccccc3NC(=O)C2N(C(=O)c2cc3ccccc3[nH]2)c2ccccc2)cc1` (stereo not given), for which the inhibition was -169% (inactive).
To `O=C(C1=C(O)C(=O)N(CCOCCO)C1c1ccccn1)c1cccs1` (stereo not given) belongs -2.88% (inactive); to `c1ccc2c(c1)C(=NC1CCCCC1)NC2=NC1CCCCC1`, 101% (active).
In the case of `COc1ccc(-c2cc3nc(NCCOc4ccccc4)ccn3n2)cc1`, the inhibition is -70.4% (inactive).
Take `O=C(c1ccc(F)cc1)c1c[nH]c(C(=O)NCc2cccnc2)c1`: the inhibition is 18% (inactive).
Regarding `Cc1ccc(Sc2ccc(NC(=O)c3ccc(F)cc3)cc2C#N)cc1`, the inhibition was -1.6% (inactive).
With `Cc1cccc2sc(N(CCCN(C)C)C(=O)CCS(=O)(=O)c3ccccc3)nc12`, the inhibition is 100% (active).
On to `NS(=O)(=O)c1ccc(N=Nc2c(O)[nH]c3ccc(Br)cc23)cc1`, for which the inhibition is 98.7% (active).
Regarding `CCOC(=O)C1=C(C)N(C[C@@H]2CC[C@@H](Cc3ccc(-c4ccccc4)cc3)O2)C(=O)NC1c1ccc([N+](=O)[O-])cc1` (stereo not given in full), the inhibition was 15.2% (inactive).
As for `O=C(NC1=CC(=O)c2ccccc2C1=O)c1ccccc1`, the inhibition is 106% (active).
To `CCOC(=O)/C(=C\c1ccc([N+](=O)[O-])cc1)C(=O)c1cc(C(C)=O)c(Nc2ccccc2)s1` belongs 106% (active); to `CNc1cnc(-c2cc(OC)c(OC)c(OC)c2)cn1`, -13.3% (inactive); to `CC1=CC(C)(C)NC(=S)N1NC(=O)c1ccccc1Cl`, -9.1% (inactive).
The figure for `CC1(C)C2CCC1(C)C(OC(=O)c1ccc(O)cc1)C2` (stereo not given) is -14.1% (inactive); for `O=C1N=C2SCCN2/C1=C\c1c(Cl)cccc1Cl` it is 2.52% (inactive); for `CC(C(=O)NC1CCS(=O)(=O)C1)N1C(=O)/C(=C/c2ccc(Cl)cc2)SC1=S` (stereo not given) it is -7.3% (inactive).
Consider `O=C(COC(=O)c1ccc(O)cc1O)NC(=O)c1ccccc1`, for which the inhibition is 19.7% (inactive).
For `CCc1nc2c(OCc3ccccc3)cccn2c1N(C)C(=O)c1ccco1`, the inhibition is 11.6% (inactive).
`O=C(Nc1cccc2cccnc12)c1ccc2sc([C@H]3C[C@H](O)[C@@H](CO)O3)nc2c1`: the inhibition was -70.4% (inactive).
The figure for `O=C(COc1ccc2ccccc2c1)N1CCN(C(=O)c2cccs2)CC1` is 3.04% (inactive); for `CN(Cc1ccc(C(F)(F)F)cc1)C(=O)[C@H]1O[C@@H](n2cnc3c(N)ncnc32)[C@H](O)[C@@H]1O` it is 6.54% (inactive).
To `CCCc1cc(=O)[nH]c(SCC(=O)c2c(N)n(CC(C)C)c(=O)n(C)c2=O)n1` belongs 54.7% (active).
As to `CCOc1nc(NCCN2CCOCC2)nc(Nc2ccc(C)cc2)n1`, the inhibition was 5.29% (inactive).
